# Out of some 2,100 compounds screened, about 760 (36%) were called active. A selection follows. Values without a mark were called inactive.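 How the source made its calls: active means thallium-flux fluorescence traces judged by eye to show enhanced or reduced glutamate response, manual score 1 or -1, so both directions (some results past the limit were not filed as active); inactive means the rest, including fluorescent or raised-baseline compounds.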
# Test: thallium influx changes without GIRK channels – cell-based, HEK-293 rmGlu8, no GIRK, thallium flux, counter-screen for GIRK activator project, confirmation (AID 623868);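 further: extra codes mark interference with 3 for fluorescent and 4 for baseline rise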
# Conditions: thallium flux fluorescence, at 10 µM, actives lie on both sides, codes: 1 enhancer, -1 blocker, 0 none, thallium stimulus containing EC20 glutamate
row,Compound,manual score
1,O=S(=O)(Nc1ccc2nc(C(F)(F)F)[nH]c2c1)c1ccccc1,0
2,O=C(/C=C/c1ccccc1)C1C(=O)c2ccccc2C1=O,1 (active)
3,COc1c(Cl)cc(Cl)cc1CNCCNCC(C)O (stereo not drawn),0
4,Cc1ccc(C(=O)CC(=O)c2cc(Cl)ccc2O)cc1,0
5,Cn1cc(CCC(=O)NCc2ccc3c(c2)OCO3)c2ccccc21,0
6,O=C(Nc1nnc(-c2cccs2)o1)c1cccc(F)c1,1 (active)
7,CCCc1nc2ccccc2c(=O)n1/N=C/c1c(C)[nH]n(-c2ccc(C)cc2)c1=O,1 (active)
8,Cc1ccc(Cn2c(SCC(=O)NCC3CCCO3)nc3c(sc4ccccc43)c2=O)cc1 (stereo not drawn),0
9,Cc1ccc(C(C(=O)NC2CCCC2)N2CCCC(C)C2)cc1 (stereo not drawn),0
10,COC(=O)CSc1nnc(SCc2ccc(OC)cc2)s1,-0.5
11,CCOc1cccc(C(=O)NC(=S)Nc2ccccc2)c1,0
12,CCCCCCc1cc2cc(C(=O)NC)c(=N)oc2cc1O,3
13,CCS(=O)(=O)Nc1ccc(-c2nnc(SCC(=O)c3ccc(NC(C)=O)c(OC)c3)o2)cc1,0
14,Cc1ccc(NC(=O)CSc2nnc(CCNC(=O)OC(C)(C)C)o2)c(C)c1,0
15,Nc1c(-c2ccccc2)cnn1-c1ccc(C(=O)O)cc1,0
16,NC1=NC2(CCCCC2)n2c(nc3ccccc32)N1,0
17,CC1CCCC(n2c(=S)[nH]c3ccccc3c2=O)C1C (stereo not drawn),3
18,S=c1nc[nH]c2c1sc1nc(-c3ccccc3)c3c(c12)CCCC3,1 (active)
19,N#CC1=C(N)Oc2n[nH]c(-c3cccs3)c2C1c1ccoc1 (stereo not drawn),0
20,OC(CN1C2=NCCCN2c2ccccc21)c1ccc(Br)cc1 (stereo not drawn),0
21,O=C(NC(=S)Nc1ccc(N2CCCCC2)cc1)c1ccco1,1 (active)
22,CCOC(=O)c1cc(-c2ccc(Cl)cc2)nc2c1c(C)nn2CCC#N,0
23,CCOc1ccc(C2=NNC(c3cccs3)=Nc3ccc(OC)cc32)cc1,0

row,Compound,manual score
1,O=C(NCc1ccc2c(c1)OCO2)C1CCN(Cc2cnn(-c3ccccc3)c2-n2cccc2)CC1,0
2,Cc1ccc(NC(=S)Nc2ccc(Cl)c(Cl)c2)c(OC(F)F)c1,0
3,CC(C)(C)OC(=O)COc1cc(O)c2c(=O)cc(-c3ccccc3)oc2c1,0
4,CCOC(=O)CSc1nc2c(sc(=S)n2-c2ccccc2OC)c(=O)n1Cc1ccco1,-0.5
5,CN(C)S(=O)(=O)c1cc(NC(=O)COC(=O)c2ccc3c(c2)OCO3)ccc1Cl,0
6,CC1CCCN(Cc2cccc(Oc3ccccc3)c2)C1 (stereo not drawn),0
7,O=C(Nc1nc2ccccc2s1)c1cc(-c2ccccc2)nn1-c1ccccc1,0
8,Cc1ccc(-c2cc(-c3cccs3)[nH]n2)c(O)c1,0
9,C=CCn1c(=S)[nH]c2ccc(Br)cc2c1=O,1 (active)
10,CCCCCCc1cc2cc(-c3nnc(-c4cc(OC)c(OC)c(OC)c4)o3)c(=O)oc2cc1O,3
11,O=C(CSc1nc(-c2ccc(F)cc2)cs1)N1CCOCC1,0
12,CC1=NN(C(N)=S)C(=O)C1N=Nc1ccccc1C (stereo not drawn),1 (active)
13,O=C(C1CCCN1S(=O)(=O)c1cccc2cccnc12)N1CCc2ccccc21 (stereo not drawn),0
14,CC(C)C(C)(C#N)NC(=O)CSc1ncnc2sc(-c3ccccc3)cc12 (stereo not drawn),0
15,C=CCSc1nc2sc3c(c2c(=O)n1CC)CCc1ccccc1-3,1 (active)
16,COc1ccc(/C=C/C(=O)N2CCN(S(=O)(=O)/C=C/c3ccccc3)CC2)cc1OC,0
17,COC(=O)c1ccc(C)c(NC(=O)CN2C(=O)c3ccccc3S2(=O)=O)c1,0
18,Cc1c(Cl)cccc1NC(=S)/C(=C(\[O-])c1ccc(Cl)s1)[n+]1ccccc1,0
19,COc1ccc(/C=C2\SC(=O)NC2=S)cc1OC,1 (active)
20,O=C(NN=C1c2ccccc2-c2ccccc21)c1ccccc1Br,1 (active)
21,CC1CCC/C(=N\NC(=O)COc2ccc(Cl)cc2Cl)C1 (stereo not drawn),0
22,CN(c1ccccc1)S(=O)(=O)c1ccc(NC(=S)NC(=O)c2ccccc2)cc1,0
23,CC(C)(C)NC(=O)C(=O)NNC(=O)c1ccc(C(C)(C)C)cc1,1 (active)

row,Compound,manual score
1,CCSc1nnc(NC(=O)C(Cc2ccccc2)n2cccc2)s1 (stereo not drawn),0
2,COc1cc2c(C(=O)N3CCN(C4CCCCC4)CC3)cn(CC(C)C)c(=O)c2cc1OC,0
3,COc1cc(OC)c(NC(=O)CCNC(=O)Cn2cnc3ccccc3c2=O)cc1Cl,0
4,COc1ccc(-n2ncc3c(NCc4cccs4)ncnc32)cc1,0
5,CCOC(=O)c1cccc(NC(=O)CSc2nnc(C3CCCCC3)n2C)c1,-1 (active)
6,Cc1cccc(NC(=S)NNC(=O)c2sccc2C)c1,1 (active)
7,O=C(O)CC/C(=C\c1cc([N+](=O)[O-])ccc1Cl)c1nc2ccccc2s1,-1 (active)
8,O=C(NC(=S)Nc1ccc(N2CCCCC2)cc1)c1cccs1,1 (active)
9,Cc1cccc(NC(=O)NC(C)CCc2ccccc2)c1 (stereo not drawn),0
10,COc1ccc(NC2=NC(=S)N(c3ccccc3C)C23CCCCC3)cc1,1 (active)
11,CCOC(=O)c1ccc(CNCc2ccc(Br)cc2)cc1,0
12,Cc1cccc(NC(=S)NC(=O)CCc2ccccc2)c1,1 (active)
13,COc1ccc(CNC(=O)C(C#N)c2nc3ccccc3nc2N2CCCC2)cc1 (stereo not drawn),3
14,O=[N+]([O-])c1ccc(/C=N/NC(=S)Nc2ccccc2F)o1,1 (active)
15,O=C(NC(=S)Nn1cnc2c(cnn2-c2ccccc2)c1=O)c1ccc(Oc2ccccc2)cc1,1 (active)
16,COc1ccc2cc(Br)ccc2c1CC(=O)NC1CC(C)(C)NC(C)(C)C1,0
17,Cc1nc(/N=C(\N)NC(=O)c2ccccc2)nc2ccccc12,0
18,CCCCOC(=O)c1ccc(NC(=S)NC(=O)c2c(Cl)cnn2C)cc1,0.5
19,O=C(CN1C(=O)c2cccc3cccc(c23)C1=O)N1CCN(c2ccccn2)CC1,3
20,Fc1ccc(-c2nnc3ccc(N4CCc5ccccc5C4)nn23)cc1,0
21,COc1cc(NC(=O)C(=O)NNC(=O)C2CCCCC2)c(OC)cc1Cl,1 (active)
22,O=C(NNS(=O)(=O)c1ccccc1F)c1cccc(S(=O)(=O)N2CCOCC2)c1,0

# — PubChem BioAssay AID623868 (Vanderbilt High Throughput Screening Facility, 2012)
